Experiment [1] in a line: qHTS assay to identify small molecule antagonists of the thyroid receptor (TR) signaling pathway - cell viability counter screen (AID 743064). Also: nearly all actives have a fitted effect of over 50% in size. Also: potency is read from the fitted curve at half-maximal effect. The essentials: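 Rat GH3 pituitary tumor cells stably expressing two TR response elements driving luciferase were plated, rested 4 h, then dosed with library compounds and T3 (1 nM final). After 23.5 h at 37 °C, CellTiter-Fluor was added for 30 min and fluorescence recorded.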
On the technique in general: In qHTS, concentration-response curves come from the screen itself.

Experiment [2] in a line: qHTS assay to identify small molecule antagonists of the thyroid receptor (TR) signaling pathway (AID 743065). Also: series mostly up to about 70 µM; nearly all actives have a fitted effect of over 55% in size. In short, it runs like this:
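GH3.TRE-Luc rat pituitary cells (two TREs driving luciferase) were dosed with compound, then stimulated with 1 nM T3 (final) for 23.5 h at 37 C. ONE-Glo luminescence was the read-out, with CellTiter-Fluor fluorescence as the cytotoxicity counter-screen.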

In experiment [3] the test system is thyroid hormone receptor (rat, GH3 cells). The experiment can be described thus: qHTS assay to identify small molecule agonists of the thyroid receptor (TR) signaling pathway (AID 743066; calls by dose curve).
Experiment [4] can be described thus: qHTS assay to identify small molecule antagonists of the estrogen receptor alpha (ER-alpha) signaling pathway - cell viability counter screen (AID 743074; calls by dose curve; also: nearly all actives have a fitted effect of over 45% in size).
For experiment [5], the target named is Estrogen receptor (Homo sapiens) (UniProt P03372). The experiment can be described thus: qHTS assay to identify small molecule agonists of the estrogen receptor alpha (ER-alpha) signaling pathway (AID 743075; calls by dose curve).
Sequence of Estrogen receptor (Homo sapiens) (P03372 whole entry, looked up): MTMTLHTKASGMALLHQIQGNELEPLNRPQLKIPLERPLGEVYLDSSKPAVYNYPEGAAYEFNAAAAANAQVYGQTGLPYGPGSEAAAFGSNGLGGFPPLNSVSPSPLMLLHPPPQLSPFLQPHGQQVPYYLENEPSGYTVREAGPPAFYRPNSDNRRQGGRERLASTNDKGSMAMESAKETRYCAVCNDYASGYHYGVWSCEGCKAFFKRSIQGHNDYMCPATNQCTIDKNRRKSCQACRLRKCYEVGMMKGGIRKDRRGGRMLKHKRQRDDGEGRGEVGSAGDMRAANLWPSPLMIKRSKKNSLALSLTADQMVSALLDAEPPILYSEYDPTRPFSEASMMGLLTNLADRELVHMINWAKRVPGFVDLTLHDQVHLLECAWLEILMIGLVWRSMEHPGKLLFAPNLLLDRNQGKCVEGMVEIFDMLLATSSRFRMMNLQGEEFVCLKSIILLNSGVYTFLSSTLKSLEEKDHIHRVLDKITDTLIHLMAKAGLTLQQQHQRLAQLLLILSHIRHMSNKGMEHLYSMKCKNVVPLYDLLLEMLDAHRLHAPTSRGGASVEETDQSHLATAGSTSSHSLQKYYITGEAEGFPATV
For experiment [6] the target is unchanged. The experiment can be described thus: qHTS assay to identify small molecule agonists of the estrogen receptor alpha (ER-alpha) signaling pathway using the BG1 cell line (AID 743079). Also: nearly all actives have a fitted effect of over 20% in size.
Experiment [7] can be described thus: qHTS assay to identify small molecule antagonists of the estrogen receptor alpha (ER-alpha) signaling pathway using the BG1 cell line (AID 743080; calls by dose curve;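 also: BG1 cells stimulated with 17beta-estradiol alongside compound; series mostly up to about 70 µM; nearly all actives have a fitted effect of over 25% in size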). In short, it runs like this: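 Luciferase inhibition measured with ONE-Glo after 30 min at RT in BG1Luc4E2 cells given test compounds and 17beta-estradiol for 21.5 h at 37 C; CellTiter-Fluor viability read in the same wells beforehand.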

Experiment [8] can be described thus: qHTS assay to identify small molecule antagonists of the estrogen receptor alpha (ER-alpha) signaling pathway using the BG1 cell line - cell viability counter screen (AID 743081).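 Also: compound given together with 17beta-estradiol as the ER stimulus; series mostly up to about 70 µM; nearly all actives have a fitted effect of over 45% in size.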
Another experiment has as its target Aromatase (Homo sapiens) (UniProt P11511). Put plainly: qHTS assay to identify aromatase inhibitors (AID 743083). Also: nearly all actives have a fitted effect of over 55% in size. Also: potency is read from the fitted curve at half-maximal effect.
The nature of experiment [9]: qHTS assay to identify aromatase inhibitors - cell viability counter screen (AID 743084).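 Also: cells stimulated with testosterone during compound exposure; nearly all actives have a fitted effect of over 55% in size.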 Also: potency is read from the fitted curve at half-maximal effect.
Experiment [10] addresses Aryl hydrocarbon receptor (Homo sapiens) (UniProt P35869). Put plainly: qHTS assay to identify small molecule that activate the aryl hydrocarbon receptor (AhR) signaling pathway (AID 743085). Also: nearly all actives have a fitted effect of over 15% in size. Also: potency is read from the fitted curve at half-maximal effect.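 As to activation: HG2L7.5c1 human HepG2 liver cells with stably integrated DRE-driven firefly reporter; series mostly up to about 70 µM.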 The essentials: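 Compounds were tested in HepG2 hepatocellular carcinoma cells harbouring a stably integrated luciferase gene under control of 20 DREs. Increased reporter signal after 24 h treatment at 37C was taken as AhR activation.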

Experiment [11] is described as follows: qHTS assay to identify small molecule that activate the aryl hydrocarbon receptor (AhR) signaling pathway - cell viability counter screen (AID 743086).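 Also: HepG2 liver cells carrying the AhR DRE luciferase reporter; series mostly up to about 70 µM; nearly all actives have a fitted effect of over 45% in size.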 In short, it runs like this:
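HepG2-AhR-luc (HG2L7.5c1) cells, 4000/well, treated 24 h at 37 C with compound; viability measured as CellTiter-Fluor fluorescence after 30 min in the same wells as the luciferase read.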

Experiment [12] in a line: qHTS assay for small molecule agonists of the antioxidant response element (ARE) signaling pathway - cell viability counter screen (AID 743203; calls by dose curve; also: nearly all actives have a fitted effect of over 55% in size; also: potency is read from the fitted curve at half-maximal effect). The essentials: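 Parallel cytotoxicity read-out for the ARE-bla screen: HepG2 reporter cells, 16 hrs with compounds, then CellTiter-Glo luminescence.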
Experiment [13] in a line: qHTS assay for small molecule activators of the heat shock response signaling pathway - cell viability counter screen (AID 743209). Also: nearly all actives have a fitted effect of over 50% in size. In short, it runs like this: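 To flag cytotoxic compounds, HSE-bla HeLa cells plated at 1500 cells/well were dosed for 5 h at 37 C, followed by the reporter FRET read and then CellTiter-Glo, with luminescence recorded 30 min after reagent addition.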

A short description of experiment [14]: qHTS assay for small molecule activators of the heat shock response signaling pathway (AID 743210; active = well fitted activation curve with a large enough effect in the signal ratio in the repeat runs, with a control signal flat, not every such curve was filed as active; the % refers to the signal ratio;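 also: HeLa cells with beta-lactamase reporter driven by heat shock elements; series mostly up to about 63 µM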). In short, it runs like this: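 Following overnight attachment, HSE-bla HeLa cells received test compounds for 5 h at 37 C; beta-lactamase activity was then detected via FRET substrate fluorescence.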
Experiment [15] has as its target Peroxisome proliferator-activated receptor gamma (Homo sapiens) (UniProt P37231). The experiment can be described thus: qHTS assay to identify small molecule agonists of the peroxisome proliferator-activated receptor gamma (PPARg) signaling pathway (AID 743094; active = well fitted activation curve with a large enough effect in the signal ratio in the repeat runs, not every such curve was filed as active; the % refers to the signal ratio). The essentials:
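Fluorescence-based beta-lactamase readout in HEK293H PPARg UAS-bla cells after 17 h compound exposure (37C) and 1 h B/G FRET substrate incubation at room temperature.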

The target is the same in experiment [16]. The experiment can be described thus: qHTS assay to identify small molecule antagonists of the peroxisome proliferator-activated receptor gamma (PPARg) signaling pathway (AID 743191; calls by dose curve; also: series mostly up to about 63 µM; nearly all actives have a fitted effect of over 30% in size). The essentials:
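GeneBLAzer PPARg UAS-bla HEK293H cells, 5 h post-plating, exposed to compounds 17 h at 37C. LiveBLAzer B/G FRET substrate added for 1 h at room temperature; beta-lactamase reporter read by fluorescence intensity.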

The nature of experiment [17]: qHTS assay for small molecule agonists of the antioxidant response element (ARE) signaling pathway (AID 743202; active = well fitted activation curve with a large enough effect in the signal ratio in the repeat runs, not every such curve was filed as active; the % refers to the signal ratio). In short, it runs like this:
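HepG2 ARE-bla cells; 16 h treatment at 37 C; FRET-based beta-lactamase fluorescence read after 2 h substrate incubation at room temperature.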

A short description of experiment [18]: qHTS assay to identify small molecule antagonists of the peroxisome proliferator-activated receptor gamma (PPARg) signaling pathway - cell viability counter screen (AID 743194). Also: nearly all actives have a fitted effect of over 55% in size. In short, it runs like this: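 Cytotoxicity counter screen in PPARg-bla HEK293H cells, same wells as reporter assay. Compounds plus 50 nM rosiglitazone (final) for 17 h at 37 C, then viability read by CellTiter-Glo luminescence.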

Experiment [19] deals with Estrogen receptor (Homo sapiens) (UniProt P03372). The experiment can be described thus: qHTS assay to identify small molecule antagonists of the estrogen receptor alpha (ER-alpha) signaling pathway (AID 743069; active = well fitted curve in the direction sought with a large enough effect in the signal ratio in the repeat runs, not every such curve was filed as active; the % refers to the signal ratio). The essentials: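 In this cell-based reporter format, GripTite HEK293 cells harbouring ER-alpha-UAS-bla were grown overnight with 2% charcoal-stripped FBS, dosed with DMSO-dissolved compounds, then challenged with 17beta-estradiol. After 18 hr at 37C, beta-lactamase activity was detected by FRET fluorescence.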

Where “and” joins values, the source holds several entries; their conditions need not be identical. Equal entries are not always repeated. Inconclusive results are not listed. Some structures have more than one record in an assay (separate samples or runs), and their calls can disagree. Calls of active or inactive are those of the source. Unless noted, calls follow the shape of the dose curve; as a rule, active = well fitted curve in the direction sought with a large enough effect in the repeat runs; inconclusive = weak or mixed curves; inactive = no such curve, though single readings can be large; an effect the other way counts as inactive or inconclusive.

Sequence of Aromatase (Homo sapiens) (P11511 whole entry, looked up): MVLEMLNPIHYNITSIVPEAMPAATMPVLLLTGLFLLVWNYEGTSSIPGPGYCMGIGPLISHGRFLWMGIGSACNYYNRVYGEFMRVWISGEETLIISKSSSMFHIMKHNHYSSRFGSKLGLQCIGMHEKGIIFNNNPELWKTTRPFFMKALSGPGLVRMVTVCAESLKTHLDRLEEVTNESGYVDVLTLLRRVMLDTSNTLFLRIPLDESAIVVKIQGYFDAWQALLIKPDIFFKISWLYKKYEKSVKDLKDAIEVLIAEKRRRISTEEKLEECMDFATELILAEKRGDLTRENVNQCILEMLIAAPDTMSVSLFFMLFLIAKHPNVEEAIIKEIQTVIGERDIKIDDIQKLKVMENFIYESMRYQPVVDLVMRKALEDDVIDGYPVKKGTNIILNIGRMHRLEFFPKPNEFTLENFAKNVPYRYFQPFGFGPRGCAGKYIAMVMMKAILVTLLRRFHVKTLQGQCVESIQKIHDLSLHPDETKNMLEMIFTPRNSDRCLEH
Sequence of Aryl hydrocarbon receptor (Homo sapiens) (P35869 whole entry, looked up): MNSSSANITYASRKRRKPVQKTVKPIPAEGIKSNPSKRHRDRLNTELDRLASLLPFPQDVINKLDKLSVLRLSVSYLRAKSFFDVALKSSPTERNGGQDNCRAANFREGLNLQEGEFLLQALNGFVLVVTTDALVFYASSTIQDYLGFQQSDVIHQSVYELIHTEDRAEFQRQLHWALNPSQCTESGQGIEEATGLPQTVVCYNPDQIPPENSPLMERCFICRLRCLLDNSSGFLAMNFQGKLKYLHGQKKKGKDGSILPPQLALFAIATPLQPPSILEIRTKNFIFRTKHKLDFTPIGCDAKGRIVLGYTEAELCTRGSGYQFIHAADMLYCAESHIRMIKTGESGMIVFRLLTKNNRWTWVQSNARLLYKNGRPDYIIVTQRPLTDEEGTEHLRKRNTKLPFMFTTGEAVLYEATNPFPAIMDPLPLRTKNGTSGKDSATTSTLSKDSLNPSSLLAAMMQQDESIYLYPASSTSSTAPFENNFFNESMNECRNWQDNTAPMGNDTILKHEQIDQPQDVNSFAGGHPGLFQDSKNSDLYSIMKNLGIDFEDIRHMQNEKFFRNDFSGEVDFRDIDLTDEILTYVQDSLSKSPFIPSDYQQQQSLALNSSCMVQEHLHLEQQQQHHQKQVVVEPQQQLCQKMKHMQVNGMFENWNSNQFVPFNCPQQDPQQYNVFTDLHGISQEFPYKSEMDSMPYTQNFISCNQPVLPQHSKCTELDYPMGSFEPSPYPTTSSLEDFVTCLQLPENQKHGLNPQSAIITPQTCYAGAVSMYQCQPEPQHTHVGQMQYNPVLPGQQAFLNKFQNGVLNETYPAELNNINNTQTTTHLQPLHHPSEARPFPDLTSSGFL
Sequence of Peroxisome proliferator-activated receptor gamma (Homo sapiens) (P37231 whole entry, looked up): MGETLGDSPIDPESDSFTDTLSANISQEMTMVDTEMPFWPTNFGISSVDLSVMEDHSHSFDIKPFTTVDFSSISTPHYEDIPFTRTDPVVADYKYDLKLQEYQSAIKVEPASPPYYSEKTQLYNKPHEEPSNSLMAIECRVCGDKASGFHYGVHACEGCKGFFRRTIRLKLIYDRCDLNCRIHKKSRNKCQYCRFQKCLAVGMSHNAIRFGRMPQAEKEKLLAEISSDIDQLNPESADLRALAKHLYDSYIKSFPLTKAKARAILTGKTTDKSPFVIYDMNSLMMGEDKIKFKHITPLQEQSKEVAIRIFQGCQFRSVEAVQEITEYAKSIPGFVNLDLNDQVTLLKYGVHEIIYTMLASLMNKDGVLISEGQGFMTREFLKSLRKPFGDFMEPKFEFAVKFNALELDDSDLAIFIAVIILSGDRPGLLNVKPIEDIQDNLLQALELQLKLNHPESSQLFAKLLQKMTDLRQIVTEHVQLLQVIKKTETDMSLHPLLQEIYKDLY

Consider `Nc1ccc(Cl)c(N)c1`, for which the Potency result (in experiment [1]; in experiment [2]; in experiment [5]; in experiment [6]; in [8]; with Aromatase (Homo sapiens)) was “inactive” in each case. Besides, the Potency entry in experiment [9], in experiment [11] and in experiment [12] was “inactive” in each case. The compound was classed as inactive in experiment [3], in experiment [4], in experiment [7], in experiment [13] and in [14]. Besides, in [10], the Potency is 19.4 µM (active) and 7.7 µM (active).

Turning to `C=CC[N+](C)(C)CC=C`, the Potency result (in [1]; in experiment [2]; in experiment [8]; with Aromatase (Homo sapiens); in experiment [9]; in experiment [10]) was “inactive” throughout. Besides, the Potency entry in [11], in [17] and in [12] was “inactive” each time. The compound was classed as inactive in experiment [3], in [4], in experiment [15], in experiment [16] and in [13].

Turning to `c1ccc(Oc2ccccc2)cc1`, the Potency result (in experiment [1]; in [2]; in experiment [8]; with Aromatase (Homo sapiens); in [9]; in experiment [10]) was “inactive” in each case. Besides, the Potency result in experiment [11] and in [12] was “inactive” in each case. Also, the result in experiment [3], in experiment [4], in experiment [13] and in experiment [14] was inactive.

`N[C@H](Cc1c[nH]c2ccccc12)C(=O)O`: the Potency entry (in experiment [1]; in [2]; in experiment [8]; with Aromatase (Homo sapiens); in [9]; in [11]) was “inactive” throughout. In addition, the Potency entry in [17] and in experiment [12] was “inactive” throughout. In addition, the call in experiment [3], in [4], in [15], in [16], in experiment [18] and in experiment [13] was inactive. The compound was classed as inactive in experiment [14].

Turning to `C=C(C)CNCC`, the Potency entry (in [1]; in experiment [2]; in [8]; in the experiment with Aromatase (Homo sapiens); in experiment [9]; in [10]) was “inactive” in each case. For the same compound, the Potency result in [11] and in experiment [12] was “inactive” throughout. In addition, the call in experiment [3], in experiment [4], in experiment [15], in [16], in experiment [13] and in [14] was inactive.

As for `CN(C)c1ccc(Cc2ccc(N(C)C)cc2)cc1`, the Potency entry (in [1]; in [2]; in experiment [8]; in the experiment with Aromatase (Homo sapiens); in [9]; in experiment [11]) was “inactive” each time. The Potency result in [17] and in experiment [12] was “inactive” in each case. Besides, the call in [3], in experiment [4], in experiment [15], in experiment [16], in experiment [18] and in experiment [13] was inactive. In experiment [14], the compound was called inactive.

Consider `Cc1ccc(C(C)C)c(O)c1`, for which the Potency is 61.1 µM (active) in experiment [1]; “inactive and 54.5 µM (active)” in the experiment with Aromatase (Homo sapiens); “inactive and 61.1 µM (active)” in experiment [9]; 61.1 µM (active) and inactive in experiment [12]. Moreover, the compound was classed as inactive in experiment [3], in experiment [4], in experiment [7], in [15], in [16] and in experiment [18]. The compound was called inactive in experiment [13] and in experiment [14]. For the same compound, the Potency entry in experiment [19], in experiment [5], in experiment [6], in experiment [8], in experiment [10] and in experiment [11] was “inactive” throughout. In addition, the Potency entry in experiment [17] is “inactive”.

Regarding `NCCCCCCN`, the Potency result (in experiment [1]; in [2]; in experiment [8]; with Aromatase (Homo sapiens); in experiment [9]; in experiment [10]) was “inactive” in each case. For the same compound, the Potency entry in experiment [11], in experiment [17] and in experiment [12] was “inactive” in each case. Also, the outcome in [3], in experiment [4], in [15], in experiment [16], in experiment [18] and in experiment [13] was inactive. Also, the call in experiment [14] was inactive.

`CCOCCOCCOCCO`: the Potency result (in experiment [1]; in [2]; in [8]; with Aromatase (Homo sapiens); in [9]; in [10]) was “inactive” throughout. For the same compound, the Potency entry in experiment [11], in experiment [17] and in [12] was “inactive” in each case. Moreover, the result in experiment [3], in experiment [4], in experiment [15], in experiment [16], in [18] and in experiment [13] was inactive. Moreover, in experiment [14], the compound was classed as inactive.

In the case of `C[C@]12CC[C@@H]3c4ccc(O)cc4CC[C@H]3[C@@H]1C[C@@H](O)[C@@H]2O`, the Potency entry (in [1]; in experiment [2]; in [8]; with Aromatase (Homo sapiens); in experiment [9]; in experiment [10]) was “inactive” each time. Besides, the Potency result in experiment [11], in experiment [17] and in experiment [12] was “inactive” throughout. Further, the call in [3], in [4], in [15], in experiment [16], in [18] and in experiment [13] was inactive. The call in experiment [14] was inactive.

The values above are taken from PubChem BioAssay (Tox21).
